# Laboratory results as given in PubChem BioAssay.
# This is one part of the list. Activity calls are given as the source filed them. Unless noted, the rule behind the calls is not given here.
# Tests used:
# [1] = molecular target: PEG-3 (UniProt Q6IN02); experiment: Peg3 promoter luciferase inhibitors, potency, dose response, cell-based, HeLa, CREF/GAPDH counter-screen panel (AID 624167); conditions: HeLa PEG-Prom luciferase reporter, overnight, CREF/GAPDH counter-screens; run 1, dose range 1, at 100 µM (top of the series)
# Chain of PEG-3 (Q6IN02 whole entry, looked up): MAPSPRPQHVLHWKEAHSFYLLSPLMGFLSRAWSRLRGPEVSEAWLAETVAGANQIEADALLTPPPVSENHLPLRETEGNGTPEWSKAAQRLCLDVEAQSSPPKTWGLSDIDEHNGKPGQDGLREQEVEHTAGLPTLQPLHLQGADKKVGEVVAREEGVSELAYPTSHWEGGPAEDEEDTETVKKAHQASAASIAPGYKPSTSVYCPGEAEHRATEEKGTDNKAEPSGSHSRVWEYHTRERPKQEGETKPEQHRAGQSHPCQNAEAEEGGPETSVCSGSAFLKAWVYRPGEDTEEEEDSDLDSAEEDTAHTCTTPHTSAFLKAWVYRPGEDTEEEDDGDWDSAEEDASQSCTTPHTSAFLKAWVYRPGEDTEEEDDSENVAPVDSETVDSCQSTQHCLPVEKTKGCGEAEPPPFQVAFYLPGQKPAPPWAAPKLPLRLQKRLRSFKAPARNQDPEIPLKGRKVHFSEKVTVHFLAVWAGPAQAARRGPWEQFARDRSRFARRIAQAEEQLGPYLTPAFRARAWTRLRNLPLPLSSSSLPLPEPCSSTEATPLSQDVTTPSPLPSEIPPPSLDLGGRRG
# [2] = molecular target: PEG-3 (UniProt Q6IN02); experiment: as above; conditions: HeLa PEG-Prom luciferase reporter, overnight, CREF/GAPDH counter-screens; run 2, dose range 1, at 100 µM (top of the series)
# [3] = inhibitors of PAF-induced NF-kB signaling, retest, confirmation, cell-based, GFP fluorescence, single concentration (AID 602472; in the data active = inhibition above about 40%;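 note: stimulus PAF is a Pseudomonas aeruginosa filtrate and not platelet activating factor; plate controls were DMSO wells with stimulus for no effect and unstimulated DMSO wells for full effect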); conditions: KKLEB CF airway cells, overnight, at 5 µM, stronger effect = higher value
# [4] = HIF-2a reporter inhibitor retest, confirmation, luminescence, 786-0 RCC cells (AID 651580;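 active = mean inhibition across four replicates of at least 40 percent at the single tested concentration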); conditions: HIF-2a luciferase reporter luminescence, overnight, at 18.8 µM, stronger effect = higher value
# [5] = HIF-1a luciferase reporter signal reduction – MiaPaCa-2 cells, single concentration, counter-screen for HIF-2a inhibitor project, confirmation (AID 651589;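 active = mean inhibition of the reporter signal across four replicates at the single tested dose of 50% or more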); conditions: MiaPaCa-2 HIF-1a luciferase reporter, desferoxamine, overnight; at 18.8 µM; stronger effect = higher value
# [6] = inhibition of Brca1/Bard1 split-luciferase complementation, confirmation, counter-screen for Mdm2/MdmX interaction inhibitor project, luminescence, single concentration (AID 504668); conditions: Brca1/Bard1 bimolecular luciferase complementation counterscreen, at 8 µM, stronger effect = higher value
# [7] = molecular target: Tumor necrosis factor receptor superfamily member 10B (Homo sapiens) (UniProt O14763); experiment: caspase-8 TRAIL sensitization, hit retest, confirmation, cell-based, NB7+caspase-8, with/without TRAIL, luminescence panel (AID 651596; in the data active = activity above about 50%); conditions: NB7 neuroblastoma + caspase-8, TRAIL sensitization, luminescence viability, with TRAIL, mean of runs, at 10 µM, stronger effect = higher value
# Chain of Tumor necrosis factor receptor superfamily member 10B (Homo sapiens) (O14763 whole entry, looked up): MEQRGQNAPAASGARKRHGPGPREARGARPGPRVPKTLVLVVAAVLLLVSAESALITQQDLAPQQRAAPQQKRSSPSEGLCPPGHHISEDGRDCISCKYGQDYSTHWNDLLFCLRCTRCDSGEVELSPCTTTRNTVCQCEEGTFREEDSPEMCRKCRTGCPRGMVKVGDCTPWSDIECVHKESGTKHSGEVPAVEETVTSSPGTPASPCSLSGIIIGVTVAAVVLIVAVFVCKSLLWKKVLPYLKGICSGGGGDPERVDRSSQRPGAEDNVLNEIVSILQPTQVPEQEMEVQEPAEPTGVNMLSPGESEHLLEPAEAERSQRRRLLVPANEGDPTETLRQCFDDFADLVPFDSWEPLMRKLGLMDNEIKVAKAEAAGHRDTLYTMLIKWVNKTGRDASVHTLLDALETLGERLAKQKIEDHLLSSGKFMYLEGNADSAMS
# [8] = as above; conditions: NB7 neuroblastoma + caspase-8, without TRAIL, luminescence viability, without TRAIL, mean of runs, at 10 µM
# [9] = molecular target: Tumor necrosis factor receptor superfamily member 10B (Homo sapiens) (UniProt O14763); experiment: TRAIL sensitizers in caspase-8 expressing neuroblastoma cells, dose response, NB7 cells plus caspase-8, luminescence, panel (AID 652002); conditions: NB7 neuroblastoma +caspase-8, TRAIL sensitization, luminescence viability, NB7+Caspase-8, with TRAIL, run 1; at 12.5 µM (top of the series)
# [10] = molecular target: Tumor necrosis factor receptor superfamily member 10B (Homo sapiens) (UniProt O14763); experiment: as above; conditions: NB7 neuroblastoma +caspase-8, TRAIL sensitization, luminescence viability, NB7+Caspase-8, with TRAIL, run 2; at 12.5 µM (top of the series)
# [11] = as above; conditions: NB7 neuroblastoma +caspase-8, no TRAIL, compound-alone cytotoxicity counter-screen, luminescence viability, NB7+Caspase-8, run 1; at 12.5 µM (top of the series)
# [12] = as above; conditions: NB7 neuroblastoma +caspase-8, no TRAIL, compound-alone cytotoxicity counter-screen, luminescence viability, NB7+Caspase-8, run 2; at 12.5 µM (top of the series)
# [13] = system: Rat fibroblasts (CREF); experiment: Peg3 promoter luciferase inhibitors, potency, dose response, cell-based, HeLa, CREF/GAPDH counter-screen panel (AID 624167); conditions: CREF/GAPDH counter-screens; run 1, dose range 1, at 100 µM (top of the series)
# [14] = system: Rat fibroblasts (CREF); experiment: as above; conditions: CREF/GAPDH counter-screens; run 2, dose range 1, at 100 µM (top of the series)
# [15] = Peg3 promoter reporter inhibitors, retest, confirmation, cell-based, HeLa, luciferase reporter, single concentration (AID 602417;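 active = at 20 µM dose, 40% or more inhibition averaged across four replicates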); conditions: HeLa PEG-Prom luciferase reporter, luminescence, overnight; at 20 µM; stronger effect = higher value
# [16] = molecular target: Carboxy-terminal domain RNA polymerase II polypeptide A small phosphatase 1 (Homo sapiens) (UniProt Q9GZU7); experiment: Scp-1 binding by thermal shift, confirmation, orthogonal assay for Scp-1 inhibitor project, biophysical, differential scanning fluorimetry (AID 540329;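 active = substances whose mean melting-temperature shift, as a percentage of the reference inhibitor's shift, reaches about 5.3%, limit read from the data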;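 note: 0% = Tm of DMSO wells and 100% = Tm with sodium orthovanadate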); conditions: Recombinant SCP1, Sypro Orange thermal shift Tm; at 40 µM; stronger effect = higher value
# Chain of Carboxy-terminal domain RNA polymerase II polypeptide A small phosphatase 1 (Homo sapiens) (Q9GZU7 76-261 limits assumed): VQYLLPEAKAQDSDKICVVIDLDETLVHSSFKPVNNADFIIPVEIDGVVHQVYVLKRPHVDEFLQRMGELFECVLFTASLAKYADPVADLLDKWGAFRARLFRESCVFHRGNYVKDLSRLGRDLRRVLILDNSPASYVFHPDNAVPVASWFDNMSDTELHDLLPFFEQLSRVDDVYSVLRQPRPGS
compound,measurement,setting,value
CCCCn1nnnc1C(CCSC)N1CCC(n2c(=O)[nH]c3ccccc32)CC1 (stereo unspecified),inhibition,[1],72.5%
same,inhibition,[2],71.8%
c1ccc(-c2cc(-c3ccccc3)[n+](-c3ccccc3)c(-c3ccccc3)c2)cc1,inhibition,[1],98.2%
same,inhibition,[2],99.1%
CC(=CCOc1ccc2ccc(=O)oc2c1)C1=CC(=O)C(C)(C)O1,inhibition,[3],-46% (inactive)
same,inhibition,[4],44.2% (active)
same,inhibition,[5],90.3% (active)
CCOC(=O)c1cccc(-[n+]2c(-c3ccccc3)cc(-c3ccccc3)cc2-c2ccccc2)c1,inhibition,[6],33.2% (active)
same,activity,[7],49.7%
same,activity,[8],44%
same,"activity, % sensitization",[9],6.7%
same,"activity, % sensitization",[10],9.91%
same,"activity, % sensitization",[11],9.79%
same,"activity, % sensitization",[12],5.11%
O=C1NC(=S)N(c2ccccc2F)C(=O)/C1=C\c1cccs1,inhibition,[1],102%
same,inhibition,[2],99%
O=C(CSC1c2ccccc2-c2ccccc21)N/N=C/c1ccccc1O,inhibition,[6],27.7% (active)
same,inhibition,[1],79.8%
same,inhibition,[2],66.1%
same,inhibition,[13],64.9%
same,inhibition,[14],74.1%
O=[N+]([O-])c1cc(F)c(N2CCCCCC2)cc1N1CCNCC1,inhibition,[1],99.4%
same,inhibition,[2],101%
Cc1ccc(S(=O)(=O)c2nc(-c3ccccc3Cl)oc2N(C)C2CCN(C)CC2)cc1,inhibition,[1],99.3%
same,inhibition,[2],101%
COc1ccc2c(c1)/C(=C/c1cnc[nH]1)C(=O)N2,inhibition,[6],32.2% (active)
CC1(C)Cc2c(C#N)c(N3CCNCC3)nc(-c3ccco3)c2CS1,inhibition,[15],68.9% (active)
same,inhibition,[1],101%
same,inhibition,[2],101%
N#Cc1ccc(Cn2cc(C=O)c3ccccc32)cc1,inhibition,[1],90.2%
same,inhibition,[2],42.5%
CNCC(O)c1cc(OCc2ccccc2)c(OCc2ccccc2)cc1F (stereo unspecified),inhibition,[1],102%
same,inhibition,[2],102%
O=c1[nH]c(=O)n(CCc2ccc(F)cc2)c(O)c1/C=N/N1CCCCC1,thermal shift relative to vanadate control,[16],-3.71% (inactive)
Cc1ccc(-c2cc(-c3ccc(C)cc3)[n+](-c3ccccc3)c(-c3ccc(C)cc3)c2)cc1,inhibition,[1],101%
same,inhibition,[2],102%
COc1cc2c3cc1Oc1c(OC)c(OC)cc4c1[C@H](Cc1ccc(cc1)Oc1cc(ccc1O)C[C@H]3N(C)CC2)N(C)CC4,inhibition,[6],29.8% (active)
Cn1cccc1/C=C1/C(=O)NC(=S)N(Cc2ccc(F)cc2)C1=O,inhibition,[1],101%
same,inhibition,[2],100%
Brc1ccc(-[n+]2c(-c3ccccc3)cc(-c3ccccc3)cc2-c2ccccc2)cc1,inhibition,[6],24.1% (active)
same,activity,[7],73%
same,activity,[8],63%
O=C1NC(=S)NC(=O)C1=Cc1cccn1-c1ccc(O)cc1,inhibition,[1],100%
same,inhibition,[2],101%
COc1ccc(-n2c(/C=C/c3ccc(O)c(OC)c3)nc3ccccc3c2=O)cc1,inhibition,[1],101%
same,inhibition,[2],92.7%
COc1ccccc1N=C1SCCCN1C,thermal shift relative to vanadate control,[16],-0.51% (inactive)
O=C1NC(=O)N(Cc2ccccc2)C(=O)/C1=C\C=C\c1ccco1,inhibition,[1],94.5%
same,inhibition,[2],98.5%
Cc1[nH]c2ccc(OC(F)(F)F)cc2c1CCNCc1cccc([N+](=O)[O-])c1,inhibition,[1],101%
same,inhibition,[2],101%
